Measured values reported in PubChem BioAssay (Tox21).
Inconclusive results are not listed. Calls of active or inactive are those of the source. The call rests on the fitted dose curve; in most records, active means well fitted curve in the direction sought with a large enough effect in the repeat runs; inconclusive means weak or mixed curves; inactive means no such curve, though single readings can be large; an effect the other way counts as inactive or inconclusive.

Assays:
[1] = A CellTox Green Cytotoxicity Assay to monitor cytotoxicity in HEK293 cells - 40 hour (AID 1224871); further: nearly all actives have a fitted effect of over 45% in size
Summary of the method: (§1)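 HEK293 cells premixed with CellTox Green dye were seeded at 600 cells/well and left 5 h at 37 C/5% CO2 before pin transfer of 23 nL compound in DMSO. Fluorescence from dye bound to dead-cell DNA was read during 40 h treatment.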

[2] = qHTS RealTime-Glo MT Cell Viability Assay in HEK293 cells - 16 hour (AID 1224872); further: top concentration of the series differs between compounds; nearly all actives have a fitted effect of over 50% in size
Summary of the method: (§2)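 Luminescence generated by NanoLuc from substrate produced by living HEK293 cells served as the viability signal. Each value reflects the reading at its stated time point during continuous 40 h compound exposure at 37 C.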

[3] = qHTS RealTime-Glo MT Cell Viability Assay in HepG2 cells - 8 hour (AID 1224873); further: nearly all actives have a fitted effect of over 55% in size
Summary of the method: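 Real-time viability: cells seeded at 600 per well together with NanoLuc and cell-permeant prosubstrate, compounds added after 5 h incubation. Luminescence tracked at 0, 8, 16, 24, 32 and 40 h of exposure.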

[4] = qHTS RealTime-Glo MT Cell Viability Assay in HEK293 cells - 40 hour (AID 1224874); settings: RealTime-Glo luminescence; max response: active compounds read low; further: nearly all actives have a fitted effect of over 50% in size
Summary of the method: (§3)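 HEK293 cells mixed with RealTime-Glo reagents (NanoLuc plus cell-permeant prosubstrate) at 600 cells/well, preincubated 5 h at 37 C/5% CO2, then given 23 nL compound in DMSO. Nonlytic luminescence from viable cells was read at 0, 8, 16, 24, 32 and 40 h.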

[5] = A CellTox Green Cytotoxicity Assay to monitor cytotoxicity in HEK293 cells - 24 hour (AID 1224875); further: series mostly up to about 77 µM; nearly all actives have a fitted effect of over 45% in size
Summary of the method: as §1

[6] = A CellTox Green Cytotoxicity Assay to monitor cytotoxicity in HepG2 cells - 16 hour (AID 1224876); further: nearly all actives have a fitted effect of over 45% in size
Summary of the method: (§4)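 HepG2 cells were seeded together with the CellTox Green dye at 600 cells/well, left 5 h at 37 C/5% CO2, then given compounds in DMSO. Fluorescence from dye bound to dead-cell DNA was read repeatedly over 40 h of treatment at 37 C.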

[7] = qHTS RealTime-Glo MT Cell Viability Assay in HepG2 cells - 32 hour (AID 1224877); further: nearly all actives have a fitted effect of over 55% in size
Summary of the method: (§5)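 Tox21 10K library screened in qHTS format on HepG2 cells carrying RealTime-Glo reagents. Compounds were added after a 5 h preincubation, and the luminescent signal from continuous culture was measured repeatedly during 40 h treatment.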

[8] = A CellTox Green Cytotoxicity Assay to monitor cytotoxicity in HepG2 cells - 24 hour (AID 1224878); further: nearly all actives have a fitted effect of over 45% in size
Summary of the method: as §4

[9] = A CellTox Green Cytotoxicity Assay to monitor cytotoxicity in HepG2 cells - 40 hour (AID 1224879); further: nearly all actives have a fitted effect of over 40% in size
Summary of the method: as §4

[10] = qHTS RealTime-Glo MT Cell Viability Assay in HEK293 cells - 0 hour (AID 1224880)
Summary of the method: as §3

[11] = A CellTox Green Cytotoxicity Assay to monitor cytotoxicity in HEK293 cells - 32 hour (AID 1224881); further: nearly all actives have a fitted effect of over 40% in size
Summary of the method: as §1

[12] = A CellTox Green Cytotoxicity Assay to monitor cytotoxicity in HepG2 cells - 0 hour (AID 1224882); further: nearly all actives have a fitted effect of over 35% in size
Summary of the method: as §4

[13] = A CellTox Green Cytotoxicity Assay to monitor cytotoxicity in HepG2 cells - 32 hour (AID 1224883); further: nearly all actives have a fitted effect of over 50% in size
Summary of the method: as §4

[14] = A CellTox Green Cytotoxicity Assay to monitor cytotoxicity in HEK293 cells - 8 hour (AID 1224884); further: nearly all actives have a fitted effect of over 35% in size
Summary of the method: as §1

[15] = qHTS RealTime-Glo MT Cell Viability Assay in HepG2 cells - 16 hour (AID 1224885); further: nearly all actives have a fitted effect of over 50% in size
Summary of the method: as §5

[16] = qHTS RealTime-Glo MT Cell Viability Assay in HEK293 cells - 24 hour (AID 1224886)
Summary of the method: as §2

[17] = qHTS RealTime-Glo MT Cell Viability Assay in HEK293 cells - 8 hour (AID 1224887)
Summary of the method: as §3

[18] = A CellTox Green Cytotoxicity Assay to monitor cytotoxicity in HEK293 cells - 16 hour (AID 1224888); further: nearly all actives have a fitted effect of over 35% in size
Summary of the method: as §1

[19] = qHTS RealTime-Glo MT Cell Viability Assay in HepG2 cells - 0 hour (AID 1224889); further: nearly all actives have a fitted effect of over 50% in size
Summary of the method: as §5

[20] = A CellTox Green Cytotoxicity Assay to monitor cytotoxicity in HepG2 cells - 8 hour (AID 1224890); further: nearly all actives have a fitted effect of over 45% in size
Summary of the method: as §4
On the % scale 0 is the no-effect control and ±100 the full control effect.

Cc1cc(C(C)(C)C)c(O)c(C)c1CC1=NCCN1
inactive: Potency [1] | Potency [2] | outcome [3] | max response [4] 0.324% | outcome [5] | outcome [6] | outcome [7] | outcome [8] | Potency [9] | Potency [10] | Potency [11] | outcome [12] | Potency [13] | Potency [14] | outcome [15] | Potency [16] | Potency [17] | outcome [18] | Potency [19] | outcome [20]

COc1ccc(-c2cc(=O)c3c(O)cc(O[C@@H]4O[C@H](CO[C@@H]5O[C@@H](C)[C@H](O)[C@@H](O)[C@H]5O)[C@@H](O)[C@H](O)[C@H]4O)cc3o2)cc1O
inactive: Potency [1] | Potency [2] | outcome [3] | max response [4] 1.76% | outcome [5] | outcome [6] | outcome [7] | outcome [8] | Potency [9] | Potency [10] | Potency [11] | outcome [12] | Potency [13] | Potency [14] | outcome [15] | Potency [16] | Potency [17] | outcome [18] | Potency [19] | outcome [20]

CCC(CC)CO
inactive: Potency [1] | Potency [2] | outcome [3] | max response [4] 3.01% | outcome [5] | outcome [6] | outcome [7] | outcome [8] | Potency [9] | Potency [10] | Potency [11] | outcome [12] | Potency [13] | Potency [14] | outcome [15] | Potency [16] | Potency [17] | outcome [18] | Potency [19] | outcome [20]

CO[C@@H]1[C@@H](OC(N)=O)[C@@H](O)[C@H](Oc2ccc3c(O)c(NC(=O)c4ccc(O)c(CC=C(C)C)c4)c(=O)oc3c2C)OC1(C)C
inactive: Potency [1] | Potency [2] | outcome [3] | max response [4] 7.28% | outcome [5] | outcome [6] | outcome [7] | outcome [8] | Potency [9] | Potency [10] | Potency [11] | outcome [12] | Potency [13] | Potency [14] | outcome [15] | Potency [16] | Potency [17] | outcome [18] | Potency [19] | outcome [20]

CCCC(=O)C(C)=O
inactive: Potency [1] | Potency [2] | outcome [3] | max response [4] -1.51% | outcome [5] | outcome [6] | outcome [7] | outcome [8] | Potency [9] | Potency [10] | Potency [11] | outcome [12] | Potency [13] | Potency [14] | outcome [15] | Potency [16] | Potency [17] | outcome [18] | Potency [19] | outcome [20]

CN(CCOc1ccc(NS(C)(=O)=O)cc1)CCc1ccc(NS(C)(=O)=O)cc1
inactive: Potency [1] | Potency [2] | outcome [3] | max response [4] -0.0536% | outcome [5] | outcome [6] | outcome [7] | outcome [8] | Potency [9] | Potency [10] | Potency [11] | outcome [12] | Potency [13] | Potency [14] | outcome [15] | Potency [16] | Potency [17] | outcome [18] | Potency [19] | outcome [20]

C=CCCCCCCCCCCCC
inactive: Potency [1] | Potency [2] | outcome [3] | max response [4] -0.0097% | outcome [5] | outcome [6] | outcome [7] | outcome [8] | Potency [9] | Potency [10] | Potency [11] | outcome [12] | Potency [13] | Potency [14] | outcome [15] | Potency [16] | Potency [17] | outcome [18] | Potency [19] | outcome [20]

CN(C)CCOCCO
inactive: Potency [1] | Potency [2] | outcome [3] | max response [4] -8.11% | outcome [5] | outcome [6] | outcome [7] | outcome [8] | Potency [9] | Potency [10] | Potency [11] | outcome [12] | Potency [13] | Potency [14] | outcome [15] | Potency [16] | Potency [17] | outcome [18] | Potency [19] | outcome [20]

Cc1cc(Cl)c(C)cc1Cl
inactive: Potency [1] | Potency [2] | outcome [3] | max response [4] 6.26% | outcome [5] | outcome [6] | outcome [7] | outcome [8] | Potency [9] | Potency [10] | Potency [11] | outcome [12] | Potency [13] | Potency [14] | outcome [15] | Potency [16] | Potency [17] | outcome [18] | Potency [19] | outcome [20]

CC1=C(C(=O)O)N2C(=O)[C@@H](NC(=O)[C@H](N)c3ccc(O)cc3)[C@H]2SC1
inactive: Potency [1] | Potency [2] | outcome [3] | max response [4] 13.3% | outcome [5] | outcome [6] | outcome [7] | outcome [8] | Potency [9] | Potency [10] | Potency [11] | outcome [12] | Potency [13] | Potency [14] | outcome [15] | Potency [16] | Potency [17] | outcome [18] | Potency [19] | outcome [20]

C=Cc1ccccn1
inactive: Potency [1] | Potency [2] | outcome [3] | max response [4] -0.127% | outcome [5] | outcome [6] | outcome [7] | outcome [8] | Potency [9] | Potency [10] | Potency [11] | outcome [12] | Potency [13] | Potency [14] | outcome [15] | Potency [16] | Potency [17] | outcome [18] | Potency [19] | outcome [20]
